# From PubChem BioAssay (Tox21)
# Unmarked numbers belong to inactive results. Records with an inconclusive call do not appear. Where a call stands in place of a potency, no number is given. Calls of active or inactive are those of the source. Unless noted, the call rests on the fitted dose curve.
# Legend:
# [1] = qHTS assay to identify small molecule antagonists of the estrogen receptor beta (ER-beta) signaling pathway - cell viability counter screen (AID 1259382; active means well fitted curve in the direction sought with a large enough effect in the repeat runs; an effect the other way counts as inactive or inconclusive;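 further: HEK293T cells carrying ER-beta-UAS-bla reporter stimulated with estradiol; nearly all actives have a fitted effect of over 55% in size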); settings: ER-beta-UAS-bla HEK293T viability, CellTiter-Glo luminescence, 16 h; series mostly up to 92.4 µM
# Summary of the method: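 CellTiter-Glo ATP luminescence measured after the LiveBLAzer read in the same wells; ER-beta-UAS-bla HEK293T cells, 16 hr compound treatment with 1nM 17-beta-estradiol agonist at 37C, 5% CO2.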
# [2] = molecular target: Estrogen receptor (Homo sapiens) (UniProt P03372); experiment: qHTS assay to identify small molecule agonists of the estrogen receptor alpha (ER-alpha) signaling pathway in the presence of an antagonist (AID 1259383); settings: VM7Luc4E2 cells, ERE-luciferase, +ICI-182,780, 22 h; series mostly up to 92.4 µM; further: top concentration of the series differs between compounds; nearly all actives have a fitted effect of over 15% in size
# Chain of Estrogen receptor (Homo sapiens) (P03372 whole entry, looked up): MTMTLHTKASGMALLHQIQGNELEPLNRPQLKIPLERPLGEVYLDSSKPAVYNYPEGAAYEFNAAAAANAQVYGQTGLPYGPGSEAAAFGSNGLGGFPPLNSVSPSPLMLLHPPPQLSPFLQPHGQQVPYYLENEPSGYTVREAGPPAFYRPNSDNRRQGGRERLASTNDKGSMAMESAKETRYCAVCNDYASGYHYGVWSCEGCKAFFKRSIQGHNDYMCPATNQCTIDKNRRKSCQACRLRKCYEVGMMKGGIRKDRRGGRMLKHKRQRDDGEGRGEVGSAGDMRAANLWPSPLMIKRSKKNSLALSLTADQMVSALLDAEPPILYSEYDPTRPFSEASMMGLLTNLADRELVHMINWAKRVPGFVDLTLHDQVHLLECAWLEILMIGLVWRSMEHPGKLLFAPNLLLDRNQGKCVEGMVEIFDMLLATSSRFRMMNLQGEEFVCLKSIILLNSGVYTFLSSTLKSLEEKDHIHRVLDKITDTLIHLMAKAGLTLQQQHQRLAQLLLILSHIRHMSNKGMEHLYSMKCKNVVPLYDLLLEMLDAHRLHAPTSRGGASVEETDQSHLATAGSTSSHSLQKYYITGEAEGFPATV
# Summary of the method: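 Luminescent ERE-luciferase reporter, VM7Luc4E2 cells (endogenous ER-alpha); 10.0nM ICI-182,780 final; 15-point compound titration; 22hr at 37C; ONE-Glo, 30min RT.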
# [3] = qHTS assay to identify small molecule agonists or antagonists of the thyroid stimulating hormone receptor (TSHR) signaling pathway - wild type cell line counter screen (AID 1259384); settings: HEK293 wild type, cAMP HTRF counter-screen; series mostly up to 92.4 µM
# Summary of the method: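 Wild-type HEK293 cells were plated 18 h at 37 C/5% CO2, pin-dosed with compound plus Ro20-1724 medium, held 30 min at room temperature, then given cAMP-d2 and anti-cAMP-cryptate; fluorescence was read after 1 h. Fifteen concentrations, triplicate.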
# [4] = molecular target: Thyrotropin receptor (Homo sapiens) (UniProt P16473); experiment: qHTS assay to identify small molecule antagonists of the thyroid stimulating hormone receptor (TSHR) signaling pathway (AID 1259385); settings: TSHR-HEK293 cAMP HTRF, TSH-stimulated antagonist mode; series mostly up to 92.4 µM; further: nearly all actives have a fitted effect of over 20% in size
# Chain of Thyrotropin receptor (Homo sapiens) (P16473 whole entry, looked up): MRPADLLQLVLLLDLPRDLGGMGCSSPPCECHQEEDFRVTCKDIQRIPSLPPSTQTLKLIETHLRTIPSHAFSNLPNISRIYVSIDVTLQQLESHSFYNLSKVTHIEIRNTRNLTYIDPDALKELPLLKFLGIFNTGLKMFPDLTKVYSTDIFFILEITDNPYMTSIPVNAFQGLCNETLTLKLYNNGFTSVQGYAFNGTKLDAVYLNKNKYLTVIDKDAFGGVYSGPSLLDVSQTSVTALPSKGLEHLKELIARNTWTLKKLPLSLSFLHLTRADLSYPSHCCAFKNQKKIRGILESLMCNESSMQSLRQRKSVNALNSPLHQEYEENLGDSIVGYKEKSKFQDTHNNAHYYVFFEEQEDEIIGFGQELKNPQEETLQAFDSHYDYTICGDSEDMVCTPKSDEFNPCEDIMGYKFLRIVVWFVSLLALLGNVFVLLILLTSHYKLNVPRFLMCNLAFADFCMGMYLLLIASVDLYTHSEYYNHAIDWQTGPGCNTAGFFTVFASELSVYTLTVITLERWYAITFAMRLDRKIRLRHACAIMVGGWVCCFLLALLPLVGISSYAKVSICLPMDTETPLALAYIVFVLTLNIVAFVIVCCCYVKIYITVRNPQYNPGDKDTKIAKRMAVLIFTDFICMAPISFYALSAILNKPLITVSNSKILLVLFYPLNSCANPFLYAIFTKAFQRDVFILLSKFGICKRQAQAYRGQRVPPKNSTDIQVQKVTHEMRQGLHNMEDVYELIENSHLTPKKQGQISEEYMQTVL
# Summary of the method: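 TSHR-HEK293 cells were plated and held 18 h at 37C/5% CO2, then given compound plus Ro20-1724 and stimulated with TSH at 1.5 ng/mL final. After 30 min at room temperature, cAMP was detected with cAMP-d2/anti-cAMP-cryptate (1 h) by fluorescence.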
# [5] = molecular target: Progesterone receptor (Homo sapiens) (UniProt P06401); experiment: qHTS assay to identify small molecule agonists of the progesterone receptor (PR) signaling pathway (AID 1346784); settings: PR-UAS-bla HEK293T, beta-lactamase FRET ratio, 16 h; series mostly up to 92.4 µM; further: nearly all actives have a fitted effect of over 30% in size
# Chain of Progesterone receptor (Homo sapiens) (P06401 whole entry, looked up): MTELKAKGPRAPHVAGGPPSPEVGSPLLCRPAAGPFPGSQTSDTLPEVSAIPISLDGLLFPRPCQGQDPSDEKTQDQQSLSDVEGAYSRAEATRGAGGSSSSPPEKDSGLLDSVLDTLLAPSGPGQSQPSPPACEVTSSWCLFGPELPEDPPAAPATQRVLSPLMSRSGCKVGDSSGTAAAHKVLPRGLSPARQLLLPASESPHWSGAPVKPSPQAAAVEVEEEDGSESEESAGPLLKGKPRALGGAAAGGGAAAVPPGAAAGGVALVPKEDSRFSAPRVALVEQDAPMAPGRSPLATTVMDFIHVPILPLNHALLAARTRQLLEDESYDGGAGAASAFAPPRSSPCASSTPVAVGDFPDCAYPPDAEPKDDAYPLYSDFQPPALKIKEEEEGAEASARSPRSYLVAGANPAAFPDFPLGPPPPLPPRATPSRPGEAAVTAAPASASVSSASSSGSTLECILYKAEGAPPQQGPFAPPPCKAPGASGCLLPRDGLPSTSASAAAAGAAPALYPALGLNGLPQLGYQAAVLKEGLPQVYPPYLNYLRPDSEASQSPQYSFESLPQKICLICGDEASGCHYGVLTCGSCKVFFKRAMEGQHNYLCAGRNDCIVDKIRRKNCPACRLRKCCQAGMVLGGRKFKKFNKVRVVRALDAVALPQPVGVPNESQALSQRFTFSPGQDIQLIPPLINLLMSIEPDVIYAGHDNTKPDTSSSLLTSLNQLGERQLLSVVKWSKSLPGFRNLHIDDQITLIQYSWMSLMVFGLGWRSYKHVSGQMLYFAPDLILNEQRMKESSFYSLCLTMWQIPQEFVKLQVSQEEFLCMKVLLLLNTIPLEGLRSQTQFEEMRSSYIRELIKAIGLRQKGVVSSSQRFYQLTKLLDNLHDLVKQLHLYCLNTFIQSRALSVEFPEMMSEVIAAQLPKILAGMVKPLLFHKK
# Summary of the method: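 Reporter assay, GripTite PR-UAS-bla HEK 293T cells: 16 hr exposure to DMSO-dissolved compounds at 37C, 5% CO2, in steroid-depleted (2% charcoal-stripped FBS) medium; beta-lactamase measured by FRET fluorescence.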
# [6] = molecular target: Progesterone receptor (Homo sapiens) (UniProt P06401); experiment: qHTS assay to identify small molecule antagonists of the progesterone receptor (PR) signaling pathway (AID 1346795; active means well fitted inhibition curve with a large enough effect in the signal ratio in the repeat runs, not every such curve was filed as active; the % refers to the signal ratio; further: potency means the concentration at half of the fitted maximal effect); settings: PR-UAS-bla HEK293T, beta-lactamase FRET ratio, 16 h; series mostly up to 92.4 µM
# Summary of the method: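 Stimulus R5020 at 1 nM final; cells HEK293T PR-UAS-bla; medium with 2% charcoal-stripped FBS; compound exposure 16 hr at 37C, 5% CO2; detection by FRET beta-lactamase substrate, 2 hr, room temperature.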
# [7] = qHTS assay to identify small molecule antagonists of the progesterone receptor (PR) signaling pathway - cell viability counter screen (AID 1346798; active means well fitted curve in the direction sought with a large enough effect in the repeat runs; an effect the other way counts as inactive or inconclusive; further: nearly all actives have a fitted effect of over 50% in size); settings: PR-UAS-bla HEK293T viability, CellTiter-Glo luminescence, 16 h; series mostly up to 92.4 µM
# Summary of the method: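 In the same plates used for the beta-lactamase readout, cell viability of compound- and R5020-treated PR-UAS-bla HEK293T cells (16 hr, 37C) was assessed by CellTiter-Glo luminescence.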
# [8] = qHTS assay to identify small molecule agonists of the progesterone receptor (PR) signaling pathway - cell viability counter screen (AID 1346799); settings: PR-UAS-bla HEK293T viability, CellTiter-Glo luminescence, 16 h; series mostly up to 92.4 µM; further: nearly all actives have a fitted effect of over 45% in size
# Summary of the method: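 Multiplexed viability read: CellTiter-Glo luminescence, 30 min RT, following LiveBLAzer FRET measurement on PR-UAS-bla HEK293T cells exposed to compounds 16 hr.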
# [9] = qHTS assay to identify small molecule agonists of the estrogen receptor alpha (ER-alpha) signaling pathway in the presence of an antagonist - cell viability counter screen (AID 1259386; active means well fitted curve in the direction sought with a large enough effect in the repeat runs; an effect the other way counts as inactive or inconclusive;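 further: cells exposed to compounds for 22 h at 37 °C before the viability read; nearly all actives have a fitted effect of over 30% in size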; further: potency means the concentration at half of the fitted maximal effect); settings: VM7Luc4E2 viability, CellTiter-Fluor fluorescence, 22 h; series mostly up to 92.4 µM
# Summary of the method: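 Using estrogen-depleted VM7Luc4E2 cells, the 15-concentration compound series was applied together with 10.0nM ICI-182,780 and incubated 22hr at 37C/5% CO2. Cell viability was then scored by CellTiter-Fluor.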
structure (smiles),measurement,setting,value
CCn1c2ccccc2c2ccccc21,Potency,[1],inactive
same,Potency,[2],inactive
same,Potency,[3],inactive
same,Potency,[4],inactive
same,outcome,[5],inactive
same,Potency,[6],inactive
same,Potency,[7],inactive
same,Potency,[8],inactive
Cn1c(=O)[nH]c2ncn(C)c2c1=O,Potency,[1],inactive
same,Potency,[2],inactive
same,Potency,[3],inactive
same,Potency,[4],inactive
same,Potency,[9],inactive
same,outcome,[5],inactive
same,Potency,[6],inactive
same,Potency,[8],inactive
Oc1ccc(Cl)cc1C1CCCC1,Potency,[1],inactive
same,Potency,[2],inactive
same,Potency,[3],inactive
same,Potency,[4],inactive
same,Potency,[9],inactive
same,outcome,[5],inactive
same,Potency,[7],inactive
same,Potency,[8],inactive
C=C[Si](C)(C)Cl,"activity change, negative = cytotoxicity",[1],6.43% [at 8.39 µM]
same,activation,[2],-1.47% [at 8.39 µM]
same,cAMP activity change,[3],"-4.27% [at 8.39 µM, stronger effect = higher value]"
same,"activity change, negative = inhibition",[4],0.177% [at 8.39 µM]
same,"activity change, negative = cytotoxicity",[9],0.757% [at 8.39 µM]
same,activation,[5],0.63% [at 8.39 µM]
same,"activity change, negative = inhibition",[6],4.87% [at 8.39 µM]
same,"activity change, negative = cytotoxicity",[8],-13.4% [at 8.39 µM]
NCc1ccco1,Potency,[1],inactive
same,Potency,[3],inactive
same,Potency,[4],inactive
same,Potency,[9],inactive
same,outcome,[5],inactive
same,Potency,[6],inactive
same,Potency,[7],inactive
same,Potency,[8],inactive
NC(=O)c1ccccc1Cl,Potency,[1],inactive
same,Potency,[2],inactive
same,Potency,[9],inactive
same,outcome,[5],inactive
same,Potency,[6],inactive
same,Potency,[7],inactive
same,Potency,[8],inactive
O=C1CCCCCCCCCCCCCC1,Potency,[1],inactive
same,Potency,[2],inactive
same,Potency,[3],inactive
same,Potency,[9],inactive
same,outcome,[5],inactive
same,Potency,[6],inactive
same,Potency,[7],inactive
same,Potency,[8],inactive
C/C(=N\[Si](C)(C)C)O[Si](C)(C)C,Potency,[1],inactive
same,Potency,[2],inactive
same,outcome,[5],inactive
same,Potency,[6],inactive
same,Potency,[7],inactive
same,Potency,[8],inactive
c1ccc(C[P+](c2ccccc2)(c2ccccc2)c2ccccc2)cc1,Potency,[1],inactive
same,Potency,[2],inactive
same,Potency,[3],inactive
same,Potency,[9],27.3 µM (active)
same,outcome,[5],inactive
same,Potency,[6],inactive
COc1cc([C@@H]2c3cc4c(cc3[C@@H](O[C@@H]3O[C@@H]5CO[C@@H](C)O[C@H]5[C@H](O)[C@H]3O)[C@H]3COC(=O)[C@H]23)OCO4)cc(OC)c1O,Potency,[1],inactive
same,Potency,[3],inactive
same,Potency,[4],inactive
same,Potency,[9],inactive
same,outcome,[5],inactive
same,Potency,[6],24.1 µM (active)
CCOC(=O)[C@H](C)O,Potency,[1],inactive
same,Potency,[2],inactive
same,Potency,[9],inactive
same,outcome,[5],inactive
same,Potency,[6],inactive
same,Potency,[7],inactive
same,Potency,[8],inactive
C=C(C)C1CCC(C)CC1O (configuration not stated),Potency,[1],inactive
same,Potency,[3],inactive
same,Potency,[4],inactive
same,Potency,[9],inactive
same,outcome,[5],inactive
same,Potency,[7],inactive
same,Potency,[8],inactive
